Source: the supplement of paper PMC10681739

Tests used:
ETS1 [1] = target: T1, ETS1 (UniProt P14921); assay: ETS1 binding intensity (PBM fluorescence), ETS1 alone (arbitrary fluorescence units); higher = stronger binding; details: ETS1 concentration 1 nM; RUNX1 concentration 0 nM
T1 sequence: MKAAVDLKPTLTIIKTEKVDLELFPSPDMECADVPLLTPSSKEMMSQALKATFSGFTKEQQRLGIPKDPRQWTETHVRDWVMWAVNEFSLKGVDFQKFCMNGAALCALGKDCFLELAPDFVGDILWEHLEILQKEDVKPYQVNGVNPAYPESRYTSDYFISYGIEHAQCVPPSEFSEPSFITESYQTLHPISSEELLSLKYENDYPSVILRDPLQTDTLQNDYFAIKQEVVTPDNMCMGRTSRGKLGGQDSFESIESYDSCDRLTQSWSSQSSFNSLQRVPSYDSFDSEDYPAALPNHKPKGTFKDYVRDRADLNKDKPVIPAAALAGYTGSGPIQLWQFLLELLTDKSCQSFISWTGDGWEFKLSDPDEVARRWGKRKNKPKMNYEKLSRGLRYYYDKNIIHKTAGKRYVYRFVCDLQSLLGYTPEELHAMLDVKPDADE

RUNX1 [2] = target: RUNX1 (UniProt Q01196); assay: RUNX1 binding intensity (PBM fluorescence), RUNX1 alone (arbitrary fluorescence units); higher = stronger binding; details: RUNX1 concentration 2 nM; ETS1 concentration 0 nM
Experimental: (§1)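 Cooperative gcPBM on 36-bp genomic probes with neighbouring ETS1 and RUNX1 sites. Recombinant human RUNX1 (2 nM) was incubated alone or with ETS1 (25 nM) and detected with anti-RUNX1 antibody plus Alexa488 secondary. Values are medians over 4 replicate spots; the RUNX1+ETS1 data were normalised to the RUNX1-only data. The probes sit in constant array flanks that are not printed.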

ETS1 [3] = target: T1, ETS1; assay: ETS1 binding intensity (PBM fluorescence) in presence of RUNX1, normalised to ETS1-only experiment (arbitrary fluorescence units); higher = stronger binding; details: ETS1 concentration 1 nM; RUNX1 concentration 25 nM
RUNX1 [4] = target: RUNX1 (UniProt Q01196); assay: RUNX1 binding intensity (PBM fluorescence) in presence of ETS1, normalised to RUNX1-only experiment (arbitrary fluorescence units); higher = stronger binding; details: RUNX1 concentration 2 nM; ETS1 concentration 25 nM
Experimental: as §1
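For RUNX1 binding intensity (PBM fluorescence) in presence of ETS1, normalised to RUNX1-only experiment in this document: Full-length recombinant human ETS1 or RUNX1 bound to double-stranded 36-bp genomic probes on microarrays, detected by protein-specific primary antibody and Alexa488 secondary, spot fluorescence as median of four replicate spots.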
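For RUNX1 binding intensity (PBM fluorescence), RUNX1 alone in this document: Full-length recombinant human RUNX1 bound to double-stranded 36-bp genomic probes on a high-density microarray, scored as Alexa488 fluorescence per spot via anti-RUNX1 antibody, median of four replicate spots.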

RUNX1, sequence (Q01196 whole entry): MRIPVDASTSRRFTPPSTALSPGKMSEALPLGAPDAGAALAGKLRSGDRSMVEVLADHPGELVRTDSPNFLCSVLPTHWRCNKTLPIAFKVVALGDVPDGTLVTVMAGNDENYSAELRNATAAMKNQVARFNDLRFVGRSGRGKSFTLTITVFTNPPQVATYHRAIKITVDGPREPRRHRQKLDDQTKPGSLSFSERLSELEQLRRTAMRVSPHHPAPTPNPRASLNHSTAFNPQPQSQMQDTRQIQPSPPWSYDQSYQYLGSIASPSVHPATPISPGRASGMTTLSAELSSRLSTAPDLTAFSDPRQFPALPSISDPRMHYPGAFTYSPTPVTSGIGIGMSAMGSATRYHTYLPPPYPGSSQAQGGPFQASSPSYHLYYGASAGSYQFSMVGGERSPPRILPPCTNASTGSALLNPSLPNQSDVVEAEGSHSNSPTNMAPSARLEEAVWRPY

Row | Sequence | ETS1 binding intensity (ETS1 [1]) | RUNX1 binding intensity (RUNX1 [2]) | ETS1 binding intensity (ETS1 [3]) | RUNX1 binding intensity (RUNX1 [4])
1 | TCCCCCACTTCCTGGCAGCAGCAGTGTGGTGAGGAG | 845 | 879 | 996 | 2160
2 | TACAGCTGGAACGTCCTGTGGTTAACATTCTGCTCT | 423 | 1130 | 568 | 1970
3 | AAAGACAGGATGTGGGGGAGTGAGCCACAAGGGCCC | 1160 | 752 | 1720 | 2080
4 | GTGGAAAGGAAATGTGTCATCTGTGGTTTGGTTTTA | 645 | 1060 | 2110 | 1410
5 | GGTAAAGCAACAGGATGTGGGTGTCTGACTTACAAT | 4330 | 700 | 6760 | 1790
6 | GAAGTCACTCAGGGAGGAAACCACAGGGCCGGTCCG | 466 | 880 | 1270 | 863
7 | TTTACTGAGAGGAAGTGGTTCTTGTGGGTGAAGGTC | 2420 | 898 | 6070 | 1530
8 | AACATCCGGTTCCCGGTTCTGCCCCCTACCGCAGCT | 3190 | 917 | 5870 | 3920
9 | GAGGCGACCCACATCCGCTGTGCGGGGGCAACTGCA | 957 | 729 | 1270 | 6600
10 | CGCCTACTCTACTTCCGCGGTCGGCCGGGTAAGGAC | 603 | 2130 | 754 | 2900
11 | ACCAGAACAGGAAATGTTAGTGGTTGAGTTAACGGT | 3760 | 700 | 5800 | 1260
12 | CTGCTTCCGGCCCCGGGGTTCGCTACCCCACAATCC | 1210 | 981 | 1240 | 2530
13 | AGGTTTTGAAAGAGGAAACCACATACCCGAAAACCA | 1120 | 1030 | 2030 | 1160
14 | CGGCTGTTTTCCAGGATGTTGTGGTCATGGCGGTGT | 1590 | 2920 | 6320 | 4090
15 | TCTCTTCCGTTCTCTGGTAGCTTTGTGGTAGCTTTG | 369 | 1350 | 534 | 2710
16 | AACAACAGGATGCTCTCTAGTCTAACAGTGGTAACA | 847 | 866 | 820 | 1020
17 | CCCACCCTCGCCGGAAGCCGAGCGGTTTCTACATCA | 2120 | 1110 | 3600 | 1540
18 | CTGAGACCTCGGGCAGGATGTGGCTTCCCCAGAGTT | 4700 | 684 | 7460 | 1180
19 | AGGGTTGGGGAGGATGTTGTGGTTATTATTGACATA | 845 | 1570 | 4990 | 2840
20 | GCCATTAAAGCAGCTTCCTGTGGGCGCGGCGCAGGA | 888 | 753 | 867 | 1010
21 | TGTCGTACATTTCCGCCTTGTGGGCACAATCTGATT | 965 | 971 | 1280 | 1950

Row | Sequence | ETS1 binding intensity (ETS1 [1]) | RUNX1 binding intensity (RUNX1 [2]) | ETS1 binding intensity (ETS1 [3]) | RUNX1 binding intensity (RUNX1 [4])
22 | CCCTCACCCCAGCTTTCCTGTGGTTAACCAAACCCC | 518 | 7290 | 822 | 9960
23 | GACTCCCTCAGCGGATGCGGGTGCTGCTGCTGCTGC | 1290 | 743 | 1400 | 1250
24 | ATACAGACACAGGAAGTTGTGGGGAGTGCAAAAGCC | 5090 | 798 | 5680 | 1530
25 | ACTTTCGCGACGCAGGAAGCGCCCACAAAGGGAGGA | 2020 | 802 | 3000 | 889
26 | ACTCCTCCCGCTTCCGCTGCCGCAGCCGGTCGTAAC | 1280 | 1310 | 1680 | 3470
27 | AGGTCTCCGGAAGTGGGTCTGCGGCGCGCGGGATGC | 6040 | 637 | 8540 | 3290
28 | GTGCCTCACCGCTTCCGGCGCTGCGGGATGACGTCA | 2390 | 786 | 4720 | 7320
29 | AACCAATCGAGCGGAGGAAACCGCGGCGTTAGCGTG | 568 | 864 | 1020 | 840
30 | ACAGGAAGAGATATTATATCTCCCTGCGGTTGGTTT | 583 | 904 | 2430 | 779
31 | TGTGTAACTTCCTGGCTTTGGTGGTTTCCCCCTCCT | 1150 | 757 | 1390 | 2180
32 | CCTACACTTCCCAGAGAACCTAGCGGTTACGCCAAC | 401 | 1340 | 505 | 1560
33 | GCTTCTTCAGCCACATCCTGACCACAGCCCAGATTC | 496 | 2350 | 1270 | 5070
34 | CCCTTCCGCGTGGGTTGCACCTGCTAACCACAGAGC | 329 | 1090 | 866 | 1600
35 | TGTGTAAGAGGAAACACCAAAACCACAAATATGAAA | 736 | 2080 | 3280 | 3530
36 | TTTTATCCTTCCTTTTTTGTTCTTTGTGGTGGAGGT | 465 | 1840 | 521 | 2040
37 | GCGGCGAACCGGACGCCCCAACCACCCGCCCCCCAC | 1710 | 987 | 1470 | 1060
38 | CAGTCAAGAGGAAATTATAAACCACTGCCTCTTTGA | 599 | 833 | 744 | 909
39 | TATTGTGTACTTCCCCTTCATGTTGTGGTTGGCTTT | 449 | 1120 | 619 | 1560
40 | AGTCTAACCAACAAAGGATGTGGTAGGTAAAAGGTT | 1250 | 834 | 2640 | 959
41 | TCTCGTCCGGTCCTTGCTCCCCCTCCCCGCAGCGCT | 637 | 1090 | 790 | 1980
